Activity calls are given as the source filed them.
Columns and labels:
[1] = small molecules captured by biotinylated probe aFSTL3 – biochemical, small-molecule microarray, fluorescence 635/667, stem cell growth factor project, primary screen (AID 1064); details: higher = more signal;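 further: measures binding of the biotinylated anti-FSTL3 antibody to printed compounds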
[2] = binders from COS7 lysate, DM2A8 probe, primary screen, torsin A project, cell lysate, small-molecule microarray, fluorescence 635/667 (AID 1065); details: higher = more signal, COS7 lysate expressing mutant human TOR1A
[3] = small molecules captured by biotinylated probe aFGF2 – biochemical, small-molecule microarray, fluorescence 635/667, stem cell growth factor project, primary screen (AID 1067); details: higher = more signal;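 further: measures binding of biotinylated aFGF2 protein to printed compounds on slides; z-score merges feature fluorescence and signal-to-noise across triplicate slides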
[4] = small molecules captured by biotinylated probe aFGF10 – biochemical, small-molecule microarray, fluorescence 635/667, stem cell growth factor project, primary screen (AID 1071); details: higher = more signal;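 further: score merges 667 nm spot intensity and signal to noise from triplicate slides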
[5] = target: Neurogenic locus notch homolog protein 2 (Homo sapiens) (UniProt Q04721); test: small molecules binding Notch2 protein – biochemical, small-molecule microarray, 635 nm fluorescence, stem cell growth factors, primary screen (AID 1073); details: higher = more signal
[6] = target: Pro-neuregulin-1, membrane-bound isoform (Homo sapiens) (UniProt Q02297); test: small molecules binding neuregulin-1 protein – biochemical, small-molecule microarray, fluorescence 635/667, psychiatric disease protein project, primary screen (AID 1075); details: NRG1 binding, 635 nm fluorescence, higher = more signal;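 further: score combines 667 nm spot fluorescence with signal to noise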
[7] = test system: Neuregulin-1 EGF-like domain; test: small molecules binding NRG1 EGF domain – biochemical, small-molecule microarray, 635 nm fluorescence, primary screen (AID 1081); details: higher = more signal;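 further: binding of the protein to compounds printed on small-molecule microarray slides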
[8] = FRG1 expression reporter modulators in myotubes – cell-based, C2C12 myotubes, firefly/Renilla luciferase, luminescence, FRG1 inhibition for FSHD, primary screen (AID 1084); details: FRG1 promoter luciferase, higher = more signal, called active from +8 up or from −8 down
[9] = small molecules captured by biotinylated probe aFST – biochemical, small-molecule microarray, fluorescence 635/667, stem cell growth factor project, primary screen (AID 1086); details: higher = more signal;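 further: score merges 667 nm fluorescence with signal-to-noise of each printed compound spot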
[10] = binders of probe aHhip on microarray, primary screen, stem cell growth factor project, biochemical, small-molecule microarray, fluorescence 635/667 (AID 1087); details: higher = more signal;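 further: score merges spot fluorescence at 667nm with spot signal to noise ratio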
[11] = test system: PRMT1 (protein arginine N-methyltransferase 1); test: small molecules binding arginine methyltransferase PRMT1 – biochemical, small-molecule microarray, 635 nm fluorescence, primary screen (AID 1088); details: higher = more signal;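 further: binding of Prmt1 protein to compounds spotted on small-molecule microarray slides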
[12] = growth effects on S. cerevisiae YJM789 – YJM789 clinical isolate, OD600, 24 h, basal, primary screen (AID 1089); details: higher = more signal, called active from +8 up or from −8 down;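 further: growth of clinical yeast isolate S. cerevisiae YJM 789 seeded 1000 cells per well; test concentration not given here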
[13] = S. pombe growth modifiers, basal conditions – strain 972, OD600, 24 h, no modulator, primary screen (AID 1090);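 further: basal condition with compound alone and no growth modifier present; test concentration not given here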; details: S. pombe 972 growth, higher = more signal, called active from +8 up or from −8 down
[14] = budding yeast growth modifiers under rapamycin – strain BY4716, OD600, 96 h, primary screen (AID 1091); further: test concentration not given here; details: S. cerevisiae BY4716 + rapamycin, higher = more signal, called active from +8 up or from −8 down
[15] = target: Torsin-1A-interacting protein 2 (Homo sapiens) (UniProt Q8NFQ8); test: small molecules binding lysate-expressed LULL1 – cell lysate, human LULL1 lysate, 635/667 nm fluorescence, primary screen (AID 1092); details: small-molecule microarray, hLULL1 lysate binding, 635 nm fluorescence; higher = more signal;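 further: probe is lysate of COS7 cells overexpressing human LULL1; score merges per-feature 667 nm fluorescence with signal-to-noise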
[16] = optical density change of DRC41 E. coli – strain DRC41, OD650, 24 h, E. coli filamentation project, primary screen (AID 1093);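 further: MC1000 strain lacking acrAB efflux and sulA so SOS filamentation is blocked; test concentration not given here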; details: E. coli DRC41 growth, higher = more signal, called active from +8 up or from −8 down
[17] = probe aLefty2 binding to arrayed compounds – biochemical, biotinylated probe, 635/667 nm fluorescence, primary screen (AID 1094); details: small-molecule microarray, higher = more signal;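 further: score merges spot fluorescence near 667 nm with spot signal-to-noise ratio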
[18] = test system: Noggin (protein binding on small-molecule microarray); test: small molecules binding Noggin protein – biochemical, 635/667 nm fluorescence, primary screen (AID 1095); details: 635 nm fluorescence, higher = more signal;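 further: score merges 667 nm feature fluorescence with signal to noise over triplicate slides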
[19] = target: Neurogenic locus notch homolog protein 3 (Homo sapiens) (UniProt Q9UM47); test: small molecules binding NOTCH3 protein – biochemical, 635/667 nm fluorescence, primary screen (AID 1096); details: small-molecule microarray, 635 nm fluorescence, higher = more signal
[20] = probe aEGFR binding to arrayed compounds – biochemical, biotinylated probe, 635/667 nm fluorescence, primary screen (AID 1097); details: small-molecule microarray, higher = more signal;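 further: probe is a biotinylated anti-EGFR antibody binding compounds printed on slides; score combines fluorescence near 667 nm and signal to noise of each spot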

Sequence of Neurogenic locus notch homolog protein 2 (Homo sapiens) (Q04721 whole entry, looked up, canonical isoform): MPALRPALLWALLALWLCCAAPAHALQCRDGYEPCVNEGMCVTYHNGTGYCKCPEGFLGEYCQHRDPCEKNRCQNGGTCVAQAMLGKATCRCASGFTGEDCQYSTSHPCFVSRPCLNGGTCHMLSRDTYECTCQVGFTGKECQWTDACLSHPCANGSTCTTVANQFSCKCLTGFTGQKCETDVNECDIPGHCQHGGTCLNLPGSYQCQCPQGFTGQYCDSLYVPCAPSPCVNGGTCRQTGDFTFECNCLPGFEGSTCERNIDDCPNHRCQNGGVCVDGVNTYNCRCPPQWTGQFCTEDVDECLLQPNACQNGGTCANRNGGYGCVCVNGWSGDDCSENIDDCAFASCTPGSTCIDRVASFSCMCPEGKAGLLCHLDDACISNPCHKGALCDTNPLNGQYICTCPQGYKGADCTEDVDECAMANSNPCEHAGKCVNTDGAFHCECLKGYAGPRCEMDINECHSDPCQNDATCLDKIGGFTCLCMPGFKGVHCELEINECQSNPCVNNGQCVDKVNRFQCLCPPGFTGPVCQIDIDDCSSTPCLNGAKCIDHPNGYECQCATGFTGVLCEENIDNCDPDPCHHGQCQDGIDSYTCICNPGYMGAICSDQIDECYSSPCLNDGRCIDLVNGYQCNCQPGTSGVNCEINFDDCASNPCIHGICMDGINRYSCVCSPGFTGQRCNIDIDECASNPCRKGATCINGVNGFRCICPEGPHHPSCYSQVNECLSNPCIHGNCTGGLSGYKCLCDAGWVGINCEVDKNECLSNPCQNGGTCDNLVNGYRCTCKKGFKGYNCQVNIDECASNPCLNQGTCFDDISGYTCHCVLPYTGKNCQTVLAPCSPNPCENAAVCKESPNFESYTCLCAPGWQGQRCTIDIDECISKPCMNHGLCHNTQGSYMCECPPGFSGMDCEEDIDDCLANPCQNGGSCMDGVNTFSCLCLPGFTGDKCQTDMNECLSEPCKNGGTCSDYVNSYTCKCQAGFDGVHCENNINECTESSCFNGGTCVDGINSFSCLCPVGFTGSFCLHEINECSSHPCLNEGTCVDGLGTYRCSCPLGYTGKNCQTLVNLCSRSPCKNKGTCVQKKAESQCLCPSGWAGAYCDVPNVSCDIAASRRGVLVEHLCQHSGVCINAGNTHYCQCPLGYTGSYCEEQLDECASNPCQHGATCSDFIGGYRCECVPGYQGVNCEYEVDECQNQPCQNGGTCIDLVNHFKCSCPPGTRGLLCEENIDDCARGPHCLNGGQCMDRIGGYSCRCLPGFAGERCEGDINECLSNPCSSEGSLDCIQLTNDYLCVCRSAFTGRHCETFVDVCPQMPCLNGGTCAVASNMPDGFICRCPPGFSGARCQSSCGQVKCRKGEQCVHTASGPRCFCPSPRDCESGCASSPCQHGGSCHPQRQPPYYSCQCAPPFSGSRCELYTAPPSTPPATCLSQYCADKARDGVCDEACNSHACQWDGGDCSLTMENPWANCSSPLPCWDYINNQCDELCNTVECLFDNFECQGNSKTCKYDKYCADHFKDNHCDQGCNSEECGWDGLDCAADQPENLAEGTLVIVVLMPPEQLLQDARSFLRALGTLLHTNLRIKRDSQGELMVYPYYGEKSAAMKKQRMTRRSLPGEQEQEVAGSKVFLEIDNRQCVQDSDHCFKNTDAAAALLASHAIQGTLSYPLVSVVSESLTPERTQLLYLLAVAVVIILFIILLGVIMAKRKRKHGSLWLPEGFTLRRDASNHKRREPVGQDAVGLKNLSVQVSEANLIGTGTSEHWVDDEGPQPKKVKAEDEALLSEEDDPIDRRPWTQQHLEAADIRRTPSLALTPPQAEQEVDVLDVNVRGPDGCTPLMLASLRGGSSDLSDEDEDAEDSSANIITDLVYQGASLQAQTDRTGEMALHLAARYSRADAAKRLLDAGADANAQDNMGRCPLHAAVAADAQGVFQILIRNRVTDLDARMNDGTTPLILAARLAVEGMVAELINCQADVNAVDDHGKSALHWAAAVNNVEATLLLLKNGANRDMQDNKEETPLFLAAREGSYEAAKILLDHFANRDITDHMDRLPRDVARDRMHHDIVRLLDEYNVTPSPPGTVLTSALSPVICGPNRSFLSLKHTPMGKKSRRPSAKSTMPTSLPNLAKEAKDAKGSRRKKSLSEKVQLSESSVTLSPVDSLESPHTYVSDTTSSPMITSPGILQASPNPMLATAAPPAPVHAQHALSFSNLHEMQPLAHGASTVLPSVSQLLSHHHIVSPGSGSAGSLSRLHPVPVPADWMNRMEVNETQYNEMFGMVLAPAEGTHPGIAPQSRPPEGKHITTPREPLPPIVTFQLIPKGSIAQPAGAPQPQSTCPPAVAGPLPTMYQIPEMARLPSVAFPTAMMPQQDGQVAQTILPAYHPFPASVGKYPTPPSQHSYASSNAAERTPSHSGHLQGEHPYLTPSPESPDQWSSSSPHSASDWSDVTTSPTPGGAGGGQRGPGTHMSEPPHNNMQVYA
Sequence of Neurogenic locus notch homolog protein 3 (Homo sapiens) (Q9UM47 whole entry, looked up): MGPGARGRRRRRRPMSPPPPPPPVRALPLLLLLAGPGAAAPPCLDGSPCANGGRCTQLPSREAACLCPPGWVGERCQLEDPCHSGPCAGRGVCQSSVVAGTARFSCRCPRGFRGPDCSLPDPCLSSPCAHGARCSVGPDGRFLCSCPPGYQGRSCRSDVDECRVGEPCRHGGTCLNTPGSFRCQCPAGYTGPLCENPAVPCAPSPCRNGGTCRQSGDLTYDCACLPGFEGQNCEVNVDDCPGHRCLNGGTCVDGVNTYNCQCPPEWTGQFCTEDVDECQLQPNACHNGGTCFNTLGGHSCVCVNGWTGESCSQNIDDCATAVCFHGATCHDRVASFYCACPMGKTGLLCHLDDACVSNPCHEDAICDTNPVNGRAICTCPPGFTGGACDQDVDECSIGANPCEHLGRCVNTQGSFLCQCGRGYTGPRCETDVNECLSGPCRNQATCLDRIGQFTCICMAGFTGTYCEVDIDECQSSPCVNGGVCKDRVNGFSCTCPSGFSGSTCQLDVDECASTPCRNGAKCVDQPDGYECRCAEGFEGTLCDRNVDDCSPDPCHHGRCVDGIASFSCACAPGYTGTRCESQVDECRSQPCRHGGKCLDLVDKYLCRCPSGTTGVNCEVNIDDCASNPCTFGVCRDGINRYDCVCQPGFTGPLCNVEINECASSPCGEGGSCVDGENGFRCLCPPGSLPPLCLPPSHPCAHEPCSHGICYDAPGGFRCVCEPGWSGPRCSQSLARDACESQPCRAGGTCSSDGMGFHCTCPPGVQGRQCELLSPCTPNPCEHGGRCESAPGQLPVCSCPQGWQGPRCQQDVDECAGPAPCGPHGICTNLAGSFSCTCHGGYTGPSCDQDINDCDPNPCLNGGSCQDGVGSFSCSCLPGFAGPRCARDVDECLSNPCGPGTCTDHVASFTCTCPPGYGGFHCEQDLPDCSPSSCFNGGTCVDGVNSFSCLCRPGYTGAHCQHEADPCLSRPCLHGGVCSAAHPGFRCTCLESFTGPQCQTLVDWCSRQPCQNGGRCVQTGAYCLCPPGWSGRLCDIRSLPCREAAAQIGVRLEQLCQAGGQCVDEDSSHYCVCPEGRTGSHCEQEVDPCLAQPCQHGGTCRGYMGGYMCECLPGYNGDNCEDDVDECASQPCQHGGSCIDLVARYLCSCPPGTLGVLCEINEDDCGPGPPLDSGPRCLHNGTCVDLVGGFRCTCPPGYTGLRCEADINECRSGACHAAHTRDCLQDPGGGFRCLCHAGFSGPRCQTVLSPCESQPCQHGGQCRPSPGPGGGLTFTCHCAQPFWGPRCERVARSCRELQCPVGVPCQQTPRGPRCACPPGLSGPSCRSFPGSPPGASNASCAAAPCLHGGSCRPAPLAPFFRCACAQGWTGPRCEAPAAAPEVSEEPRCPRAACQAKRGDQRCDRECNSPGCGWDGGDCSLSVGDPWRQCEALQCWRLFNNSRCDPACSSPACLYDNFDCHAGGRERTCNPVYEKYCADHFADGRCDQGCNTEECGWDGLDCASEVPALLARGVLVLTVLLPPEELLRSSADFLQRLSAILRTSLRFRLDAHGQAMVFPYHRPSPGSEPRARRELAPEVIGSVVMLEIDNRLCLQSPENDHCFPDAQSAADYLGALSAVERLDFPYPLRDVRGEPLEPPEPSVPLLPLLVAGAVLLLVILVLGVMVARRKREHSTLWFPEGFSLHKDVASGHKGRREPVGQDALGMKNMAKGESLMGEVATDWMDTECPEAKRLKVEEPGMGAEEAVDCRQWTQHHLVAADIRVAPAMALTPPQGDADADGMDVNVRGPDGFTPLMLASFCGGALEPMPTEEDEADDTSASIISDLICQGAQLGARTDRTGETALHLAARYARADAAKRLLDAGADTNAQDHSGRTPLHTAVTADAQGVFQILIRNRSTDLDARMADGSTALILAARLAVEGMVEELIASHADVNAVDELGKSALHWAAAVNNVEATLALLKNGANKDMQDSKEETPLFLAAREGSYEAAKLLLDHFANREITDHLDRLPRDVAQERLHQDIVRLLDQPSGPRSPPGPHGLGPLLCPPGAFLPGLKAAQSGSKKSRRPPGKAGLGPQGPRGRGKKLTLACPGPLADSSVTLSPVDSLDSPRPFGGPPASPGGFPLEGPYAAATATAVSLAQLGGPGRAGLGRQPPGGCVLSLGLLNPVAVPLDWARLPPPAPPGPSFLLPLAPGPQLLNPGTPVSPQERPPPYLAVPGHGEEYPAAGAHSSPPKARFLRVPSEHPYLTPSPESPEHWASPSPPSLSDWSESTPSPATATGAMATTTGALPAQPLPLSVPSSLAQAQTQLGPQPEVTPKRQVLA

| Structure (SMILES) | composite z-score [1] | composite z-score [2] | composite z-score [3] | composite z-score [4] | composite z-score [5] | composite z-score [6] | composite z-score [7] | z-score [8] | composite z-score [9] | composite z-score [10] | composite z-score [11] | z-score [12] | z-score [13] | z-score [14] | composite z-score [15] | z-score [16] | composite z-score [17] | composite z-score [18] | composite z-score [19] | composite z-score [20] |
| --- | --- | --- | --- | --- | --- | --- | --- | --- | --- | --- | --- | --- | --- | --- | --- | --- | --- | --- | --- | --- |
| CCOC(=O)C1=CCC(c2ccccc2)N(S(=O)(=O)CC[Si](C)(C)C)C1 (stereo not given) | -0.264 | 0.701 | -0.137 | -0.765 | -0.606 | 0.0168 | -0.518 | -3.74 (inactive) | -0.407 | -0.0994 | -0.0595 | -0.465 (inactive) | 0.178 (inactive) | 2.78 (inactive) | 0.0058 | 0.185 (inactive) | -0.235 | -0.288 | -0.822 | -0.334 |
| CN(C)CCCCCCNC(=O)[C@@H]1C[C@@H]2C(=O)N[C@@H](CCCCN)C(=O)N2[C@@H]1c1cccc(OCCO)c1 | 3.04 | 2.4 | 0.862 | 1.13 | 1.05 | 2.75 | 1.52 | 0.718 (inactive) | 3.58 | 1.72 | 1.55 | -5.46 (inactive) | -5.83 (inactive) | -1.3 (inactive) | 4.63 | 0.0508 (inactive) | 1.65 | 1.8 | 1.02 | 1.02 |
| C=CCNC(=O)[C@@H]1[C@H]2C(=O)O[C@H](c3ccccc3)[C@H](c3ccccc3)N2[C@H](c2ccc(OCCO)cc2)[C@@]12C(=O)Nc1ccc(C#Cc3ccc(OC)cc3)cc12 | -0.175 | 1.14 | 0.0969 | 0.73 | 1.41 | 1.24 | 1.18 | 0.994 (inactive) | 0.4 | 0.283 | 1.55 | 2.34 (inactive) | 0.961 (inactive) | 4.49 (inactive) | 2.48 | 0.838 (inactive) | 0.182 | 1.22 | 1.08 | 0.116 |
| C=CCNC(=O)[C@@H]1[C@H]2C(=O)O[C@H](c3ccccc3)[C@H](c3ccccc3)N2[C@H](c2ccc(OCCO)cc2)[C@@]12C(=O)Nc1ccc(C#CCCO)cc12 | 0.604 | 0.727 | 0.162 | 0.944 | 1.05 | 0.853 | 1.25 | 0.806 (inactive) | 0.804 | -0.138 | 1.52 | 0.85 (inactive) | 0.975 (inactive) | 3.39 (inactive) | 3.29 | -0.207 (inactive) | 0.501 | 1.36 | 1.12 | 0.692 |
| [N-]=[N+]=NCc1ccccc1C[C@]1(C(=O)O)N=C(c2ccc(OCCCO)cc2)O[C@H]1c1ccccc1N=[N+]=[N-] | -0.146 | 0.268 | -0.0004 | 0.833 | 1.52 | 1.78 | 1.25 | -1.47 (inactive) | 0.921 | 0.138 | 1.56 | 0.869 (inactive) | -0.742 (inactive) | 0.924 (inactive) | 3.21 | 0.644 (inactive) | -0.128 | 0.435 | 1.14 | 0.012 |
| O=C(O)[C@@]1(CCS(=O)(=O)c2ccccc2)COC(c2ccc(OCCCO)cc2)=N1 | 0.803 | -0.715 | -0.196 | -0.0573 | -0.243 | 0.964 | 1.35 | 0.143 (inactive) | -0.0694 | 0.35 | -0.16 | 0.608 (inactive) | -2.3 (inactive) | -0.717 (inactive) | 2.76 | -0.16 (inactive) | 0.188 | -0.754 | -0.395 | -0.0828 |
| CC1(C)[C@@H]2CC(C(O)C3C=CC4C(=O)N(c5ccccc5)C(=O)C4N3Nc3ccccc3)=C[C@H]1C2 (stereo not given in full) | 0.11 | -0.6 | 0.062 | 0.45 | 1.03 | 1.15 | 0.886 | -0.559 (inactive) | 0.889 | 0.142 | -0.0035 | -0.4 (inactive) | 0.286 (inactive) | -0.136 (inactive) | 2.58 | -0.936 (inactive) | -0.0008 | -0.161 | 0.367 | -0.0431 |
| CC(C)(C)OC(=O)CC[C@@]1(C(N)=O)N=C(c2ccc(OCCCO)cc2)O[C@@H]1c1ccccc1 | 0.0075 | 1.93 | -0.0399 | 0.558 | 1.29 | 1.71 | 1.24 | 0.18 (inactive) | 1.05 | -0.134 | 1.57 | -0.145 (inactive) | -0.589 (inactive) | -0.399 (inactive) | 3.17 | -0.511 (inactive) | 0.0917 | 0.392 | 0.79 | 0.106 |
| C#CCN(Cc1ccccc1Br)C(/C=C/c1ccccc1)CO (stereo not given) | 0.389 | 0.0837 | -0.148 | 0.0126 | -0.619 | -0.17 | -0.131 | -1.83 (inactive) | -0.481 | -0.236 | -0.69 | -2.9 (inactive) | -19.4 (active) | 0.934 (inactive) | 0.123 | 0.556 (inactive) | -0.144 | -0.193 | -0.598 | -0.277 |
| C#CCN(CC=C(C)C)[C@H](CO)c1ccccc1 | -0.418 | 0.0737 | -0.164 | -0.078 | 0.204 | -0.223 | -0.187 | -0.154 (inactive) | -0.0173 | -0.199 | 0.489 | -0.319 (inactive) | -4.47 (inactive) | -1.92 (inactive) | 0.0196 | 0.333 (inactive) | -0.0518 | 0.223 | 0.109 | -0.0814 |
